# Experimental data reported in PubChem BioAssay AID603 (National Center for Advancing Translational Sciences (NCATS), 2007).
# The campaign covered roughly 71,000 compounds. About 180 (0.25%) were called active. Calls come from the whole dose curve; as a rule, active = well fitted curve in the direction sought with a large enough effect; inconclusive = small, poorly fitted or top-dose-only effect; inactive = flat fitted curve, though single readings scatter. The entries come from a sample that favours actives as a whole. Entries that show only a call come without a potency.
# Tested on: DNA polymerase III holoenzyme (E. coli)
# Experiment: qHTS Assay for Inhibitors of DNA Polymerase III Holoenzyme System
# Details: reconstituted DNA polymerase III holoenzyme replication, biochemical; series mostly up to 57.1 µM
# Protocol: NIH Molecular Libraries Screening Centers Network [MLSCN]
# NIH Chemical Genomics Center [NCGC]
# Assay Provider: Charles McHenry, University of Colorado
# E. coli DNA polymerase III holoenzyme complex was assayed for DNA production by fluorescent detection of the double-stranded DNA product with PicoGreen dye. The holoenzyme complex was reconstituted from the following purified protein components: DNA Polymerase III, beta subunit processivity factor, SSB single-stranded DNA binding protein, and Primase. Single-stranded, circular M13Gori was used as a substrate with dNTPs and NTPs also supplied to the substrate reagent. Compounds from the NCGC collection were incubated with the holoenzyme mixture for 15 min at room temperature to allow binding to occur, and then the reaction was started by the addition of substrate. After 30 min incubation at room temperature, PicoGreen solution containing EDTA was added to stop the reaction and to visualize the double-stranded DNA produced. Reaction progress was measured in a ViewLux CCD imager in fluorescence intensity mode by using 480 nm excitation and 540 nm emission filter set.
# NCGC Assay Protocol Summary:
# Buffer. 50 mM Hepes-KOH, pH 7.5, 5 % Glycerol, 0.02% NP40, 30 mM potassium;
# glutamate, 1.5 mM Magnesium Acetate, 16 uM TCEP.
# Buffer in columns 3 and 4 as negative control (no enzyme).
# Substrate solution: 5 uM each dATP, dGTP, dCTP and TTP, 50 uM each GTP, CTP, UTP and 200 uM ATP, 1.4 nM M13gori (final concentrations).
# Enzyme: 154 nM SSB, 2 nM Primase, 1 nM Beta, 0.35 nM Pol III (final concentrations).
# PicoGreen/EDTA: 10 mM Tris-HCl, 10 mM EDTA, 5 uM PicoGreen (final concentrations).
# Control titration: ChemBridge 5805060 (from 10 mM, then 1:2, in duplicate) was pin-transferred to upper half of column 2.
# Three uL of holoenzyme mixture were dispensed to 1536-well Greiner black solid bottom plates. Compounds and controls (23 nL) were transferred via Kalypsys PinTool. The plates were incubated for 15 min at room temperature, and then 1 uL of substrate solution was added to start the reaction. After room temperature incubation for 35 minutes, 1 uL of PicoGreen solution was added to each well and the plates were read 480 nm excitation and 540 nm emission using ViewLux (Perkin-Elmer) High-throughput CCD imager and fluorescence protocol settings.
# Keywords: NIH Roadmap, MLSCN, MLI, MLSMR, qHTS, NCGC, DNA Polymerase III, DNAPol3, DNAPoly3, DNA replication targets
# Potency is the fitted concentration of half-maximal effect.
SMILES,"activity change, negative = inhibition",Potency
CC(C)c1nnc(NC(=O)C2CCCN2S(=O)(=O)c2ccc(Cl)cc2)s1 (configuration not stated),inactive,
CS(=O)(=O)N1CCC2(CC1)CN(c1ccncc1)C2,inactive,
CC(=O)N1[C@H](C)C=C[C@]1(Cc1ccccc1)C(=O)NCc1ccccn1,inactive,
CC(=O)N=c1ncn(CC(COC(C)=O)OC(C)=O)c2nc[nH]c12 (configuration not stated),inactive,
CCn1c(CSc2ncccn2)nnc1SCC(=O)N1c2ccccc2CC1C (configuration not stated),inactive,
N#Cc1ccccc1-c1ccc2ncnc(NCc3cccnc3)c2c1,inactive,
N#Cc1cccc(-c2ccc3ncnc(NCc4cccs4)c3c2)c1,inactive,
CC(=O)NC(C)c1nc2ccccc2n1Cc1ccccc1F (configuration not stated),inactive,
COc1ccc(OC)c(C(=O)c2ccc(C(=O)O)cc2)c1,inactive,
c1cncc(-c2nc(N3CCNCC3)c3ccccc3n2)c1,inactive,
O=C(Cn1nnc(-c2ccc3c(c2)OCO3)n1)NCc1ccco1,inactive,
COc1ccc2oc(=O)c(C(=O)O)cc2c1,inactive,
O=C(Nc1ccccc1C(=O)N1CCOCC1)C1CCC(=O)N1C1CCCC1 (configuration not stated),inactive,
COc1ccc(OC)c(CN2C(=O)CCC2(C)C(=O)NC2CCCCCC2)c1 (configuration not stated),inactive,
OCCNCCCCOc1ccccc1F,-4.9% [at 11.4 µM] (inactive),
Cc1cc(C)nc(SCc2ccccc2C#N)n1,inactive,
Cc1ccnc(N)c1,inactive,
COc1ccc(-n2ncc3c(N4CCCc5ccccc54)ncnc32)cc1,inactive,
O=C(c1ccc(O)cc1)c1ccc(C(=O)O)c(C(=O)O)c1,inactive,
COC(=O)[C@@]1(Cc2ccc(F)cc2)[C@H]2c3cc(C(=O)N(C)C)n(CCc4c[nH]c5ccc(OC)cc45)c3C[C@H]2CN1C(=O)c1ccccc1,inactive,
Nc1nonc1C(=O)NCCc1ccccc1,inactive,
O=C(C1CCCO1)N1CCC(c2nc3ccccc3[nH]2)CC1 (configuration not stated),inactive,

SMILES,"activity change, negative = inhibition",Potency
CN1C(=O)CC(N2CCN(c3ccccn3)CC2)C1=O (configuration not stated),inactive,
C[N+]1(CCN=C=NC2CCCCC2)CCOCC1,-1.6% [at 11.4 µM] (inactive),
CCOC(=O)c1nnn(CC(=O)Nc2cccc(F)c2)c1C(=O)OCC,inactive,
C[N+](C)(CCCCCC[N+](C)(C)CCCN1C(=O)c2cccc3cccc(c23)C1=O)CCCN1C(=O)c2cccc3cccc(c23)C1=O,,15.8 µM (active)
c1ccc(Cc2nn3c(Cn4cnc5ccccc54)nnc3s2)cc1,inactive,
O=c1cc(-c2ccc(O)c(O)c2)oc2cccc(O)c12,inactive,
CC(C)C[C@@H](CC(=O)N[C@@H](CCC(=O)O)CC(=O)O)NC(=O)[C@@H]1CCCC[C@H]1NC(=O)C[C@@H](NC(=O)C[C@H](Cc1c[nH]c2ccccc12)NC(=O)[C@@H]1CCCC[C@H]1N)C(C)C,inactive,
CCCC(=O)Nc1c(O)c2ccccc2[nH]c1=O,inactive,
CCOC(=O)C1Cn2c(nc3c(c2=O)C(C)(CC)Cc2ccccc2-3)S1 (configuration not stated),inactive,
COCCNc1nc(-n2nc(C)cc2C)nc2sc3c(c12)CCCC3,inactive,
NCCNCC1CCNCC1,-9.7% [at 11.4 µM] (inactive),
CN(C)CCCNC(=O)c1ccc2[nH]c3ccccc3c2c1,inactive,
OCCN1CCN(CC/C=C2\c3ccccc3Sc3ccc(C(F)(F)F)cc32)CC1,inactive,
COc1ccc(CC(=O)n2nc(-c3cccnc3)nc2N)cc1,inactive,
Cc1ccccc1C(=O)NCCN=C1NS(=O)(=O)c2ccccc21,inactive,
c1ccc2nc(C3=NCCN3)cnc2c1,inactive,
CCN1CCCC1CNC(=O)c1cc2c(=O)n(C)c3ccccc3c2n1C (configuration not stated),,25.1 µM (active)
CN(C)C(=O)c1ccc(-c2cncnc2NC2CCNCC2)cc1,inactive,
COc1ccccc1CCn1c(=O)c(-c2cn(C)c3ccccc23)nc2cncnc21,inactive,
CCCC[C@@H]1C[C@H]1C(NC(=O)c1ccco1)c1ccc(C(=O)OC)cc1 (some centres not stated),inactive,
COc1ccc(C)c(Cn2c(-c3nonc3N)nc3ccccc32)c1,inactive,
Cc1ccccc1C(=O)O,inactive,

SMILES,"activity change, negative = inhibition",Potency
O=C(OCC(COC(=O)c1ccccc1)(COC(=O)c1ccccc1)COC(=O)c1ccccc1)c1ccccc1,inactive,
Clc1ccc(C=Nc2ccc3c(c2)Cc2ccccc2-3)c(Cl)c1,-10.3% [at 11.4 µM] (inactive),
O=C(Nc1ccon1)c1cccc(Cl)c1,inactive,
O=C(c1ccncc1)N1CCC2(CCN(Cc3cc(C(F)(F)F)cc(C(F)(F)F)c3)CC2)CC1,inactive,
CS(=O)(=O)Nc1cccc(-c2cncnc2Nc2ccccc2)c1,inactive,
Cc1ccc(S(=O)(=O)Nc2ccccc2CNc2c(C)n(C)n(-c3ccccc3)c2=O)cc1,inactive,
CCOc1ccc(-c2nnc3ccc(SC)nn23)cc1,inactive,
C=CCOC(=O)c1ccccc1C(=O)OCC=C,inactive,
COc1ccccc1-c1c(C)nn2c(C)c(C(C)=O)cnc12,inactive,
CC(C)NC(=O)CCCn1c(=S)[nH]c2cc3c(cc2c1=O)OCO3,inactive,
CCC(C)(C)n1nnnc1C(c1cccs1)N1CCN(c2nc3ccccc3s2)CC1 (configuration not stated),inactive,
CCCn1c(-c2ccc(F)cc2)nc2c(NCC3CCCN3CC)nc(C)nc21 (configuration not stated),inactive,
CCCCCCc1ccc(O)cc1O,inactive,
c1ccc(Nc2n[nH]nc2-c2ccccc2)cc1,inactive,
COc1cccc2sc(Nc3nc(C)c(C(C)=O)s3)nc12,inactive,
O=C(O)C1=CCCN(CCON=C(c2ccccc2)c2ccccc2)C1,inactive,
O=C1C(c2[nH]c3ccccc3c2O)=Nc2ccccc21,,3.98 µM (active)
c1ccc(CSCCc2ccncc2)cc1,-2.4% [at 11.4 µM] (inactive),
C[C@@H](C(=O)Nc1ccc2ccccc2c1)[C@@H]1C[C@@]1(C)[C@@H](NC(=O)c1cccnc1)c1ccccc1,inactive,
CSc1ccc(S(=O)(=O)NCc2ccc(Cl)cc2)cc1,inactive,
COc1cccc2cc(C(C)N(CCCN3CCOCC3)C(=O)Nc3ccc(Cl)cc3)oc12 (configuration not stated),inactive,
CCCOC(=O)Cc1c(O)c2ccccc2[nH]c1=O,inactive,

SMILES,"activity change, negative = inhibition",Potency
COc1cc(=O)[nH]c(=O)n1C(=O)Cc1ccccc1,inactive,
Cc1cc(=O)oc(C)c1C(=O)NCc1ccc(F)cc1,inactive,
O=S(=O)(c1cccc(S(=O)(=O)N2CCC(n3nnc4ccccc43)CC2)c1)N1CCCCC1,inactive,
CC1COC2C(O1)N(S(C)(=O)=O)CCN2S(C)(=O)=O (configuration not stated),inactive,
COc1ccc(CCNC(=O)CCn2c(=O)oc3ccccc32)cc1OC,inactive,
Oc1ccc(O)c2c(O)cccc12,,15.8 µM (active)
CCC1Oc2ccc(Cl)cc2N(CC(=O)O)C1=O (configuration not stated),inactive,
COCCn1c(=O)c(CCc2ccccc2)nc2cncnc21,inactive,
CCOC(=O)c1c(C2CC2)csc1NC(=O)CSCc1c(C)noc1C,inactive,
O=C(NCCCN1CCCCCC1)c1ccc(N2CCCC2=O)cc1,inactive,
Cc1c(-c2nn(C)c(=O)c3ccccc23)oc2ccc(F)cc2c1=O,inactive,
COc1ccc(C(=O)N2CCC3(CC2)CCN(c2ccccn2)CC3)cc1,inactive,
CCCCSc1nc2c(c(=O)n1CC)SC(C)C2 (configuration not stated),inactive,
COc1ccc(Cn2cccc(NC(=O)Nc3ccc(C#N)cc3)c2=O)cc1,inactive,
COc1ccccc1CNc1ncnc2ccc(-c3c(C)noc3C)cc12,inactive,
Cc1cc(C)cc(NC(=O)C2CCN(c3nc(C)cc(C)n3)CC2)c1,inactive,
O=C1c2cccc3cccc(c23)N1CN1CCN(c2ccccn2)CC1,inactive,
Cc1noc(C)c1-c1nccc(N2CCOCC2)n1,inactive,
CN(C)c1ncc2nc(-c3ccc(F)cc3)c(=O)n(Cc3ccc(F)cc3)c2n1,inactive,
O=C(c1cc(C(F)(F)F)cc(C(F)(F)F)c1)N1CCC[C@@]2(CCN(c3ccccn3)C2)C1,inactive,
CN1CCCC(OC(=O)COc2ccc(Br)cc2)C1 (configuration not stated),inactive,
N#Cc1ccc(CN2CCCC3(CCN(C(=O)c4ccco4)CC3)C2)cc1,inactive,

SMILES,"activity change, negative = inhibition",Potency
CCOc1ccc(CCNC(=O)C2CCN(c3ccc(N4CCOCC4)nn3)CC2)cc1OCC,inactive,
O=C(Nc1ccn(Cc2ccc(F)cc2)n1)c1ccncc1,inactive,
O=C1CN(C(=O)COC(=O)C2CC(=O)N(Cc3ccco3)C2)c2ccccc2N1 (configuration not stated),inactive,
COc1ccccc1NC(=O)C1=C(C)Nc2nnnn2C1c1cccc(Br)c1 (configuration not stated),inactive,
CC(C)C[C@H](NC(=O)NCCc1ccc(Cl)cc1)C(=O)O,inactive,
CCc1nnc(NS(=O)(=O)c2ccc(NS(=O)(=O)c3ccccc3)cc2)s1,inactive,
N#Cc1c(N)sc2c1CCN(C(=O)OCc1ccccc1)C2,inactive,
COCCn1nnnc1C(c1ccccc1Cl)N1CCN(c2ccccc2OC)CC1 (configuration not stated),inactive,
O=C(CN1CCOc2ccccc21)N1CCC(Cc2ccccc2)CC1,inactive,
Cc1cccc(C(=O)O)c1,inactive,
CC(C)(C)[Si](OCC[C@@H]1C[C@@]1(C)[C@@H](NP(=O)(c1ccccc1)c1ccccc1)c1ccccc1)(c1ccccc1)c1ccccc1,inactive,
Cc1cc(C)cc(N(CC(=O)Nc2c(C)n(C)n(-c3ccccc3)c2=O)S(C)(=O)=O)c1,2.7% [at 11.4 µM] (inactive),
c1ccc2cc3[nH]c(CN4CCCCC4)nc3cc2c1,inactive,
Cc1cc(NC(=O)COc2ccc(Cl)cc2Cl)n(CCC#N)n1,inactive,
CC(C)NC[C@H](O)c1ccc2ccccc2c1,inactive,
O=C(O)/C(=C/c1c(C(=O)O)[nH]c2cc(Cl)cc(Cl)c12)c1ccccc1,,31.6 µM (active)
CC[C@]1([C@H]2O[C@@H]([C@@H]3O[C@](O)(CO)[C@@H](C)C[C@H]3C)C[C@H]2C)CC[C@@H]([C@]2(C)CC[C@@]3(C[C@@H](O)[C@@H](C)[C@@H]([C@H](C)[C@H](OC)[C@H](C)C(=O)O)O3)O2)O1,inactive,
CC(=O)OCC(COC(C)=O)OC(C)=O,inactive,
COC(=O)C1(Cc2ccccc2)C=C2C(=C(C)C(=O)C2C)CN1 (configuration not stated),inactive,
